An excerpt weighted towards active compounds, which were near 0.98% of everything screened.
Y pestis TopoI – inhibitors of Yersinia pestis topoisomerase I; activity, % at 10 µM; hit rate 0.064% among 360,000; AID 504884; Y. pestis Topo-I cleavage product accumulation, plate reader; in the data active = activity above about 50%, passing the limit was not always enough; inconclusive = no clear call, values can overlap the other calls
FadD28 FP inh – inhibitors of Mycobacterium tuberculosis FadD28 bisubstrate binding; FadD28 bisubstrate probe binding, fluorescence polarization; hit rate 0.22% among 360,000; inhibition, % at 12.5 µM; in the data active = inhibition above about 8.5%, passing the limit was not always enough; inconclusive = no clear call, values can overlap the other calls
Mtb bLac sens – beta-lactam sensitization of Mtb H37Rv; inhibition, % at 25 µM; hit rate 0.27% among 330,000; M. tuberculosis H37Rv growth with meropenem, percent inhibition; call rule not given here;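 note: growth measured after seven days incubation then overnight dye step; 0% = bacteria only wells and 100% = bacteria with antibiotic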
PfHsp40 yeast – rescue of PfHsp40-mediated yeast toxicity. S. cerevisiae expressing PfHsp40, growth rescue, ATP luminescence. growth rescue, % at 12.5 µM. hit rate 0.68% among 340,000. AID 504582; in the data active = growth rescue above about 28%, passing the limit was not always enough; inconclusive = no clear call, values can overlap the other calls;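 note: yeast W303a lacking pdr1 and pdr3 grown in galactose medium; growth measured after three days at 30 °C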
Rv3671c inh – inhibitors of M. tuberculosis serine protease Rv3671c. inhibition, % at 5.96 µM. hit rate 0.048% among 320,000. AID 2606; in the data active = inhibition above about 38%;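 note: extracellular domain of Rv3671c used as enzyme; 0% = enzyme with DMSO and 100% = no enzyme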
Mtb UGM inh – inhibitors of M. tuberculosis UDP-galactopyranose mutase. inhibition, % at 10 µM. P9WIQ1. hit rate 0.06% among 320,000. purified UGM, fluorescence polarization probe displacement; in the data active = inhibition above about 10%, passing the limit was not always enough; inconclusive = no clear call, values can overlap the other calls
Target sequence (P9WIQ1 whole entry, looked up): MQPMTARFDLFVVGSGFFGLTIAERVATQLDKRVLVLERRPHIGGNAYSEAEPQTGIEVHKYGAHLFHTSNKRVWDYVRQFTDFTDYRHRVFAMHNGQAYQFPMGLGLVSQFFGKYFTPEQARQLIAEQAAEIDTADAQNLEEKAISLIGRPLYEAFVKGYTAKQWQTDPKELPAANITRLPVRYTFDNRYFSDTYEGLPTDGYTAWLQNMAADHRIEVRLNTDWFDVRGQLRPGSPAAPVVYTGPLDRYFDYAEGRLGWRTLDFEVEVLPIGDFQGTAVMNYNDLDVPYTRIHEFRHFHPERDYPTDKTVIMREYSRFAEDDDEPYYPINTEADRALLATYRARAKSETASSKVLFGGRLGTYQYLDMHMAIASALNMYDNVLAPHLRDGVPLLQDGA
* = called active by the depositor; ? = inconclusive; . = no result given.

SMILES	Y pestis TopoI	FadD28 FP inh	Mtb bLac sens	PfHsp40 yeast	Rv3671c inh	Mtb UGM inh
Cc1cccc(C)c1NC(=O)C(c1ccccc1)N(C)CCc1ccccc1 (configuration not stated)	.	-1.7	.	.	.	.
O=C(N/N=C/c1cc(Br)c(Br)o1)c1ccc2c(c1)OCCO2	-5.1	-4.1	5.4	1.3	2.1	2.4
Cc1ccc2c(c1)C(c1ccc([N+](=O)[O-])cc1)=NNC(c1ccc(Br)cc1)=N2	-4.9	-0.3	-5.3	-0.3	-0.8	0.5
CCCCN(C)S(=O)(=O)c1cc2c(cc1Br)CCN2C(=O)C1CC1	38.2	-3.5	.	123.5*	.	.
CCn1cc(C(=O)O)c(=O)c2cc(Br)ccc21	-2.9	-4.0	6.4	32.9*	1.0	-3.5
CCCCC(=O)NC(=S)NNC(=O)CCc1ccccc1	-2.9	-0.1	0.6	336.6*	-2.4	-0.6
O=C(Nc1nnc(C2=COCCO2)o1)c1cccc(Br)c1	3.5	0.8	86.8	59.0*	-0.2	1.8
Cc1cc(C(=O)Cn2nc(C(=O)O)c3ccccc3c2=O)c(C)n1-c1ccc(OC(F)F)cc1	68.1*	-3.2	40.7	-0.6	-34.0	-2.0
CC(C)/C=C(/C(=O)c1ccc(Cl)cc1Cl)n1cncn1	6.7	-3.2	2.8	398.6*	-7.8	3.4
Cc1ccn2c(NC3CCCCC3)c(-c3cccc(-c4cccc(Cl)c4)c3)nc2c1	7.7	-0.9	98.6	132.3*	-0.8	3.1
CCOC(=O)c1ccc(NC(=O)CC2OCCN(CC)C2=O)cc1 (configuration not stated)	0.4	-2.6	83.7	53.2*	-9.6	-0.4
COc1ccc(-c2cc3c(=O)n(CC(=O)NCc4cccnc4)ncn3n2)cc1	2.2	-0.6	-9.5	0.1	-3.8	-5.3
CCOc1ccc(Cl)cc1-c1cc(C(=O)NC2CCCCC2)[nH]n1	1.3	-6.8	.	.	.	.
COc1cc(CN2C[C@@H](CO)O[C@@H](n3cnc4c(NCCN(C)C)ncnc43)C2)cc(OC)c1OC	7.6	0.5	.	.	.	.
CCOC(=O)N1CCN(S(=O)(=O)c2ccc(C(=O)NNc3nc4cc(C)cc(C)c4s3)cc2)CC1	3.3	2.6	-1.8	323.2*	16.4	-0.7
O=C(CSc1ccc(-c2nc3ccccc3[nH]2)cn1)Nc1ccc(S(=O)(=O)NC2CC2)cc1	-4.3	32.9*	2.2	2.5	-257.8	1.4
CCCn1c2ccccc2c2cc(C(=O)O)ccc21	-0.9	-5.2	10.9	325.3*	-9.2	1.4
COc1ccccc1OCCNC(=O)c1ccc(C(C)(C)C)cc1	16.6	-2.0	-1.3	1.3	0.6	-1.3
CCn1c(N)c(C(=O)NCC2CCCO2)sc1=S (configuration not stated)	0.7	-2.2	0.4	-0.3	1.2	-1.9
O=C(NCc1ccccc1)c1ccc2c(=O)[nH]c3c(C(=O)NCC4CCCO4)sc(=S)n3c2c1 (configuration not stated)	3.9	23.4*	19.8	-0.9	2.6	0.2
CC12CCC(=O)N1C(C(=O)Nc1cc(C(F)(F)F)ccc1N1CCOCC1)CS2 (configuration not stated)	-0.8	-0.7	-1.5	-2.2	-3.9	1.9
COc1ccc(-c2cc3c(=O)n(CC(=O)NC4CCN(Cc5ccccc5)CC4)ncn3n2)cc1	4.9	-2.4	-0.7	83.0*	4.4	0.0
COc1ccccc1OCCNC(=O)c1ccc(Br)cc1	3.5	-5.3	0.5	167.6*	2.1	-1.1
Cc1ccnc2c1ccc1cccnc12	3.2	-3.4	.	0.8	.	.
COc1cc2c(c(OC)c1O)C(=O)CO2	2.3	-4.3	2.2	-0.5	-3.5	-1.4
SMILES	Y pestis TopoI	FadD28 FP inh	Mtb bLac sens	PfHsp40 yeast	Rv3671c inh	Mtb UGM inh
CCCc1ccc(Oc2c(-c3ccc(O)c(C)c3O)n[nH]c2C)cc1	-4.0	-1.3	2.8	2.6	7.7	-0.2
C=CC[n+]1c(/C=C2\C=Cc3cc(C)ccc3N2CC)ccc2ccccc21	0.0	-2.0	99.5	277.1*	-30.9	-3.3
COc1ccc(-c2csc(C(O)c3ccc(F)c(F)c3)n2)cc1 (configuration not stated)	2.9	-0.5	.	.	.	.
O=C(Cn1nnc(-c2ccc3c(c2)OCO3)n1)Nc1ccccc1C(=O)O	-6.4	10.8*	7.0	0.3	5.8	3.6
COC(=O)C1=C(c2ccc(OC(F)(F)F)cc2)C[C@@H]2CC[C@H]1N2C(=O)N1CCC(C)CC1	40.7	-1.6	9.7	41.0*	5.9	0.8
C[C@H]1CN([C@@H](C)CO)C(=O)CCCn2nncc2CO[C@H]1CN(C)C(=O)Nc1ccnc(N2CCOCC2)c1	-11.4	0.2	.	.	.	.
CC(CCC(C)C(C)(C)C)[C@@H]1CC[C@H]2C3C[C@H](OS(O)(=S)=S)[C@H]4C[C@H](OS(O)(=S)=S)[C@@H](OS(O)(=S)=S)C[C@]4(C)[C@H]3CC[C@]12C (some centres not stated) (tested in a mixture with another compound)	5.5	65.1*	1.6	104.1*	-66.3	0.9
CCOc1ccc(-c2[nH]ncc2Oc2cccc(OC)c2)c(O)c1	3.8	-3.3	3.4	336.5*	-0.9	-2.4
CNC(=S)Nc1ccc(C23CC4CC(CC(C4)C2)C3)cc1	15.7	2.6	85.8	178.8*	1.8	2.2
Cc1cccc2sc(NNC(=O)c3ccc(S(=O)(=O)N4CCc5ccccc5C4)cc3)nc12	25.9	2.8	-3.9	410.1*	10.8	-0.1
CC(CCC(=O)NN)C1CCC2C3CCC4CC(O)CCC4(C)C3CCC12C (configuration not stated)	-0.6	-4.8	.	-0.1	.	.
O=C(NC(=S)NCc1ccco1)c1cccc(Cl)c1	11.9	-1.9	?	-0.5	-9.6	3.1
COc1ccc(NC(=O)N(C)C[C@@H]2OCc3cn(nn3)CCCC(=O)N([C@@H](C)CO)C[C@H]2C)cc1	1.1	-2.0	.	.	.	.
CC12CC3(C)CC(C)(C1)CC(NC(=O)N1CCCC1)(C2)C3	20.1	-2.8	-6.6	310.3*	6.3	0.4
S=C(NCc1ccccc1)NCc1cccc(Cl)c1	5.2	-2.7	4.9	1.3	.	-0.1
CC1(C(=O)Nc2ccc3nc[nH]c3c2)CCN1C(=O)C/C=C/c1ccccc1 (configuration not stated)	4.1	-4.0	.	.	.	.
O=C1c2cccc3c([N+](=O)[O-])ccc(c23)C(=O)N1c1ccccn1	4.2	-14.0	100.4	0.5	-2.3	2.7
O=C(NNC(=S)Nc1cccc(C(F)(F)F)c1)c1ccc(Cl)cc1Cl	4.1	5.3	-15.8	35.7*	18.6	-1.2
COc1ccc(NS(=O)(=O)c2ccc3c(c2)[C@H]2C=CC[C@H]2[C@@H](c2ccc(C(=O)O)cc2)N3)cc1	-25.4	32.2*	-2.1	-0.1	25.3	0.8
COC(=O)c1ccc(CNC(=O)COC(=O)CCC2CCCC2)cc1	7.9	-0.5	0.2	2.5	9.9	-3.0
O=P(NCc1ccccc1)(OCc1ccccc1)OCc1ccccc1	46.6	-2.8	.	0.3	.	.
COc1cc(/C=C2\CCc3c2nc2ccccc2c3C(=O)O)cc(OC)c1OC	-7.5	5.7	5.8	-0.7	8.0	-0.6

Assay outcomes (PubChem BioAssay)
